RGS12 GoLoco inh – blocks human Gai1 binding to RGS12 GoLoco peptide, red readout | Potency, µM (top dose mostly 61.6 µM), without a hit: at the highest dose activity, negative = inhibition, hits mostly inhibitors | P63096 | 230,000 compounds, 0.44% hits | Gai1:RGS12 GoLoco peptide FP, rhodamine, 10 min; active means well fitted inhibition curve with a large enough effect, not every such curve was filed as active; inactive means no such curve, though single readings can be large or run the other way; further: on the % scale 0 is the no-effect control and ±100 the full control effect; nearly all actives have a fitted effect of over 30% in size
Target sequence (P63096 whole entry, looked up): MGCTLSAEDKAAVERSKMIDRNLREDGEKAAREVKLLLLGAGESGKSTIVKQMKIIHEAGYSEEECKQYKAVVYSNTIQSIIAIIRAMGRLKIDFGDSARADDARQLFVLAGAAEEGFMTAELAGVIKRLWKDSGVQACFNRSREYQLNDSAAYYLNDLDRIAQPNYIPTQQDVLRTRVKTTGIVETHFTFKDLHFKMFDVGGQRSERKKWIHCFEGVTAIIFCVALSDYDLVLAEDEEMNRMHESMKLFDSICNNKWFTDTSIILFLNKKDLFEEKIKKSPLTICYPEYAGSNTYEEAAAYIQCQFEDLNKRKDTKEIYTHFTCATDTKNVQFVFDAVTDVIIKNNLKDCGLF
ERG Ets-DNA blk – inhibitors of human ERG Ets domain-DNA interaction | P11308 | fluorescence polarization, His-ERG Ets domain / labelled DNA | Potency, µM (series often up to 76.9 µM), for the others: at the top dose FP activity, negative = inhibition, hits mostly inhibitors | 370,000 compounds, 0.028% hits; active means well fitted inhibition curve with a large enough effect in the polarisation, with a control signal flat; inconclusive means small, poorly fitted or top-dose-only effect, or effect the other way, or a change in a side signal; inactive means no such curve, though single readings can be large or run the other way; the % refers to the polarisation;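 further: polarization taken with two DNA probes labelled with fluorescein and Texas red; % of control where 0% means no effect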
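His-tagged ERG Ets domain (1 uM in the protein solution; 300mM KCl, 50mM Tris-HCl, 1mM EDTA, 1mM DTT, pH 7.5) received compound, then a probe mix of 5 nM fluorescein-DNA and 100nM Texas-615-DNA. Fluorescence polarization was read for both dyes.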
TexasRed fluor – counter-screen for TRb-SRC2 inhibitors: fluorescence interference | TRb/SRC2 Texas Red total fluorescence interference | AID 1479 | Potency, µM (series often up to 106 µM), for the others: at the highest dose fluorescence change, negative = quenching | 280,000 compounds, 0.29% hits; active means well fitted curve in either direction with a large enough effect; inconclusive means small, poorly fitted or top-dose-only effect; further: on the % scale 0 is the no-effect control and ±100 the full control effect
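Human TRβ ligand-binding domain (0.6 uM) and Texas Red SRC2 peptide (20 nM) in Tris buffer with 1 uM T3 and 5% DMSO were incubated with pinned compound for 5 hr at ambient temperature. Total fluorescence was computed as S + 2P (555/632 nm).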
TRb SRC2 PPI – inhibitors of human thyroid hormone receptor beta-SRC2 interaction; P10828; TRbeta-SRC2 peptide binding, fluorescence polarization; receptor liganded with 1 µM T3; Potency, µM (highest dose often 106 µM), for the others: at the highest dose activity change, negative = inhibition, hits mostly inhibitors; 280,000 compounds, 0.065% hits; active means well fitted inhibition curve with a large enough effect; inconclusive means small, poorly fitted or top-dose-only effect, or effect the other way;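 further: plate controls were bound peptide for no effect and peptide without receptor for full effect; nearly all actives have a fitted effect of over 50% in size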
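Assay buffer: 20 mM Tris-HCl, 100 mM NaCl, 10% glycerol, 1 mM EDTA, 0.01% NP-40, 1 mM DTT, 1 uM T3, 5% DMSO; TRb LBD 0.6 uM, Texas Red SRC2 20 nM; FP after 5 hr.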
Numbers without * were called inactive; ! = repeats disagree; [ ] = remark or other dose. This is one part of a sample in which hits are shown more often than they occur. Potency means the concentration at half of the fitted maximal effect.

NC(=O)C[N+]1(CC#CC(O)(c2ccccc2)c2ccccc2)CCCC1 was read as RGS12 GoLoco inh 8.9µM*, ERG Ets-DNA blk -3%, TexasRed fluor -5% and TRb SRC2 PPI 0%.
For O=C(NCc1ccc(F)cc1)c1nnc(Cc2cccc(F)c2)o1 the results were ERG Ets-DNA blk 2%, TexasRed fluor inconclusive and TRb SRC2 PPI -3%.
Screening OCc1nnn(-c2ccccc2)c1CO returned RGS12 GoLoco inh 10%, ERG Ets-DNA blk 3%, TexasRed fluor -7% and TRb SRC2 PPI -9%.
Screening Cc1ccc(CNC(=O)CCN2C(=O)C(C)Oc3ccc(C)cc32)cc1 (centres undefined) returned ERG Ets-DNA blk 8%, TexasRed fluor 35µM*[quencher] and TRb SRC2 PPI -17%[53 µM].
NN(c1ccccc1)c1ccccc1 was read as TexasRed fluor 0%[201 µM] and TRb SRC2 PPI -2%[201 µM].
For Cc1cccc(N2CCN(C(=O)C3CCN(c4ncnc5c4nc4n5CCCCC4)CC3)CC2C)c1 (centres undefined) the results were ERG Ets-DNA blk 5%, TexasRed fluor 20µM*[quencher] and TRb SRC2 PPI -6%.
For COc1ccc(C(=O)OCC[N+]2(C)CCOCC2)cc1 the results were RGS12 GoLoco inh 7.9µM*, ERG Ets-DNA blk -6%, TexasRed fluor 2% and TRb SRC2 PPI 1%.
Oc1ccc(N=Cc2ccc(OCc3ccccc3)cc2)cc1 was read as RGS12 GoLoco inh -103%, ERG Ets-DNA blk 14µM*, TexasRed fluor 13% and TRb SRC2 PPI 40µM*.
`O=S(=O)(Nc1cccc(Cl)c1)c1ccc2[nH]c3c(c2c1)CCCCCC3` gave ERG Ets-DNA blk 3%, TexasRed fluor 126µM*[quencher] and TRb SRC2 PPI -15%.
Screening O=C(O)c1cccc(-n2cccc2/C=C2/NC(=O)N(c3ccc(Cl)cc3)C2=O)c1 returned RGS12 GoLoco inh -8%, ERG Ets-DNA blk -16%, TexasRed fluor 18µM*[quencher] and TRb SRC2 PPI inconclusive.
Screening CC1=[N+](C)c2c(ccc3cccnc23)C1(C)C returned RGS12 GoLoco inh 224%, ERG Ets-DNA blk 125%, TexasRed fluor 11µM*[fluorescent] and TRb SRC2 PPI 25µM*.
Screening COc1ccc(-n2nnnc2SCC(=O)c2ccc(O)c(O)c2)cc1 returned RGS12 GoLoco inh 1%, ERG Ets-DNA blk -3%, TexasRed fluor -2% and TRb SRC2 PPI 5%.
For CCN(CC)c1ccc(N=Cc2cc(Br)ccc2O)cc1 the results were RGS12 GoLoco inh 91%, ERG Ets-DNA blk 31%, TexasRed fluor 11% and TRb SRC2 PPI 50µM*.
CC[n+]1c(/C=C/Nc2ccccc2)sc2ccccc21 was read as RGS12 GoLoco inh 222%, ERG Ets-DNA blk 8%, TexasRed fluor 45µM*[fluorescent] and TRb SRC2 PPI inconclusive.
`Cc1cccc(NC(=O)CSCc2nc3c(nnn3Cc3ccc(F)cc3)c(=O)[nH]2)c1C` gave RGS12 GoLoco inh -9%, ERG Ets-DNA blk -2%, TexasRed fluor 0% and TRb SRC2 PPI -5%.
Screening Nc1ccc(O)c2c1C(=O)c1ccccc1C2=O returned RGS12 GoLoco inh -10%, ERG Ets-DNA blk -24%, TexasRed fluor 3% and TRb SRC2 PPI -5%.
Screening COc1cccc(/C=C/C(=O)OCC(=O)NCC2CCCO2)c1OC (centres undefined) returned RGS12 GoLoco inh -22%, ERG Ets-DNA blk -9%, TexasRed fluor 71µM*[quencher] and TRb SRC2 PPI -17%[53 µM].
Screening C=CC(=O)OCC(C)OCC(C)OCC(C)OC(=O)C=C (centres undefined) returned TexasRed fluor -2%[201 µM] and TRb SRC2 PPI -3%[201 µM].
O=C(CSCc1ccccc1Br)N/N=C/c1ccc(OCC(=O)N2CCCCC2)cc1 was read as ERG Ets-DNA blk 0%, TexasRed fluor -4% and TRb SRC2 PPI -2%.
Screening CC1=CC(C)(C)N2C(=O)C(=Nc3ccc(O)cc3)c3cccc1c32 returned RGS12 GoLoco inh -19%, ERG Ets-DNA blk inconclusive, TexasRed fluor 3% and TRb SRC2 PPI 35µM*.
For C/C(N=NC(=[SH+])SCc1ccccc1)=C1\C=CC=CN1.[Cl][Cu] the results were RGS12 GoLoco inh -32%[14.2 µM].
Screening O=C1/C(=C/c2ccc(O)c(O)c2)Oc2ccccc21 returned TexasRed fluor -25% and TRb SRC2 PPI 24%.
Screening O=C(O)c1cccc(NC2=C(Cl)C(=O)c3ccccc3C2=O)c1 returned RGS12 GoLoco inh 14µM*, ERG Ets-DNA blk 1%, TexasRed fluor -10% and TRb SRC2 PPI 10%.
Screening Cc1cc(Cc2cc(C)cc(C(C)(C)C)c2O)c(O)c(C(C)(C)C)c1 returned TexasRed fluor 2%[201 µM] and TRb SRC2 PPI 1%[201 µM].
Cc1cc(C)c2c(N)c(C(=O)NC3CCCC3)sc2n1 was read as RGS12 GoLoco inh 11%, ERG Ets-DNA blk 6%, TexasRed fluor -1% and TRb SRC2 PPI 0%.
O=C1N(Cc2cccnc2)C[C@@H]2C[C@@H](c3ccccc3C(F)(F)F)N3CCC[C@@]123 was read as RGS12 GoLoco inh -7%, ERG Ets-DNA blk 32µM*, TexasRed fluor -8% and TRb SRC2 PPI 2%.
For CCN(CC)CC[n+]1ccc2c(C)c3[nH]c4ccccc4c3c(C)c2c1 the results were RGS12 GoLoco inh 1%[14.2 µM].
`CC1(C)CC(OC(=O)CCCCCCCCC(=O)OC2CC(C)(C)NC(C)(C)C2)CC(C)(C)N1` gave TexasRed fluor -1%[201 µM] and TRb SRC2 PPI -2%[201 µM].
`COc1cc(N=C2C(=O)N3c4c(cccc42)C(C)=CC3(C)C)cc(OC)c1` gave RGS12 GoLoco inh 0%, ERG Ets-DNA blk -2%, TexasRed fluor -1% and TRb SRC2 PPI 3%.
`CC[C@@H](Nc1ncnc2nc[nH]c12)C(=O)O` gave RGS12 GoLoco inh 4%[14.2 µM].
For Cc1nc2[nH]c(=S)n(C)c(=O)c2nc1C the results were RGS12 GoLoco inh -13%, TexasRed fluor -2% and TRb SRC2 PPI -9%.
`Cc1ccc(CNC(=O)Cc2coc3cc(C)cc(C)c23)cc1` gave ERG Ets-DNA blk 6%, TexasRed fluor 4.5µM*[quencher] and TRb SRC2 PPI inconclusive.
CC(=O)OCCn1c(C)[n+](CCOC(C)=O)c2cc(Cl)c(Cl)cc21 was read as RGS12 GoLoco inh 13µM*, ERG Ets-DNA blk -7%, TexasRed fluor 3% and TRb SRC2 PPI 5%.
Cc1cc(O)c(CN(C)C)c2c1C(=O)/C(=C/c1ccco1)O2 was read as ERG Ets-DNA blk -12%.
Screening c1nc2nc(Nc3ccc(N4CCOCC4)cc3)nc(NC3CCCCC3)c2[nH]1 returned TexasRed fluor -11% and TRb SRC2 PPI 3%.
For CC(=O)N1CCN(c2ccc(NCc3ccc4c(c3)OCO4)cc2)CC1 the results were RGS12 GoLoco inh -39%, ERG Ets-DNA blk -8%, TexasRed fluor 12% and TRb SRC2 PPI 40µM*.
